Experiment: small molecules captured by biotinylated probe aFST – biochemical, small-molecule microarray, fluorescence 635/667, stem cell growth factor project, primary screen (AID 1086);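 also: score merges 667 nm fluorescence with signal-to-noise of each printed compound spot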
Settings: higher = more signal
With O=C1C[C@]2(c3ccc([N+](=O)[O-])cc3)C(=O)N(CC(F)(F)F)c3cc(CO)ccc3[C@H]2N1CC12CC3CC(CC(C3)C1)C2 the composite z-score was 0.0443. For N#Cc1ccc(NN2C(C(O)c3cccs3)C=CC3C(=O)N(c4ccccc4)C(=O)C32)cc1 (stereo not given), the composite z-score was 0.632. Molecule COCCOC(=O)N1C(=O)[C@@]2(c3cc(C#CCNC(N)=O)ccc31)[C@H](C(=O)N1CCc3cc(OC)c(OC)cc3C1)[C@H]1C(=O)O[C@H](c3ccccc3)[C@H](c3ccccc3)N1[C@@H]2c1ccc(OCCO)cc1 has a composite z-score of 0.536. Molecule CC(=O)Nc1cc(Br)ccc1C(=O)O has a composite z-score of 0.353. Work on C=CCOC(=O)[C@@H]1[C@H]2C(=O)O[C@H](c3ccccc3)[C@H](c3ccccc3)N2[C@H](c2ccc(OCCOC(=O)[C@@H]3C[C@@H]4C(=O)N[C@@H](Cc5ccccc5)C(=O)N4[C@@H]3c3cccc(OCCO)c3)cc2)[C@@]12C(=O)Nc1ccc(I)cc12 yielded a composite z-score of 0.043. Work on [N-]=[N+]=NCc1ccccc1C[C@]1(C(=O)O)N=C(c2ccc(OCCCO)cc2)O[C@H]1c1ccccc1CN=[N+]=[N-] yielded a composite z-score of 0.467. For NCCCCCNC(=O)[C@H]1C[C@H]2C(=O)NCC(=O)N2[C@H]1c1cccc(OCCO)c1, the composite z-score was 0.95. Molecule COc1cc2c(cc1OC)CN(C(=O)[C@@H]1[C@H]3C(=O)O[C@H](c4ccccc4)[C@H](c4ccccc4)N3[C@H](c3ccccc3OCCO)[C@@]13C(=O)Nc1ccc(C#CCNC(N)=O)cc13)CC2 has a composite z-score of 0.237. For C=C(COC)C(=O)CC[C@H](OC(C)=O)c1cccc(OCCO)c1, the composite z-score was -0.392. In the case of CCOC(=O)C[C@H]1[C@H](OC(=O)Cc2ccc3c(c2)OCO3)[C@@H](NC(=O)C2CCCCC2)c2cc(OCCCO)ccc2N1C(=O)Cc1ccc(OC)cc1, the composite z-score is reported as 0.364.

Reference: PubChem BioAssay
